In the library only some 3.7% were active in any assay of this set; here they are far more common.
esBAF inh = inhibitors of esBAF chromatin remodeling in mouse ES cells; Bmi1-luciferase knock-in reporter, 24 h; 100% = twice the neutral-well signal; reporter increase, % at 12.5 µM; 2% of 350,000 active; AID 602393; in the data active means activation above about 40%; inconclusive means no clear call, values can overlap the other calls;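 further: 0% = median of the plate's neutral control wells and 100% = double that signal; a rise in the Bmi1 reporter signal indicates esBAF inhibition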
rRNA inh HTS = inhibitors of bacterial rRNA selective over humanized ribosomes | E. coli WT GFP vs humanized-ribosome RFP mutants, fluorescence, 24 h; stronger effect = lower value; DMSO median 0, no signal -100 | GFP signal change (wild-type ribosome), % (test concentration not listed) | 1.6% of 350,000 active;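 active means significant combined selectivity score with lowered wild-type GFP, culture density cut under 30%, mutant RFP and density less affected; inactive means any of these conditions unmet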
Wnt bcat act = activates Wnt/beta-catenin signaling in a reporter cell assay. activator, plate reader. activation, % at 9.35 µM. 1.2% of 300,000 active; in the data active means activation above about 30%, passing the limit was not always enough; inconclusive means no clear call, values can overlap the other calls;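 further: 0% = neutral control wells and 100% = positive control wells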
MITF act = activators of MITF-driven TRPM1 promoter activity in SK-MEL-5 cells | 0.75% of 300,000 active | activation, % at 12.5 µM | SK-MEL-5 TRPM1-promoter luciferase, 24 h; % of positive control, neutral wells = 0;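 active means mean activation of at least 80% with every replicate also reaching 80%; inconclusive means mean reaches 80% but some replicate falls short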;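 further: 0% = neutral control wells and 100% = parthenolide positive control wells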
MLL AF4-AF9 inh = inhibitors of human MLL-AF4/AF9 interaction; P42568; AlphaScreen, biotin-AF4 peptide binding to FLAG-AF9; inhibition, % at 10 µM; 0.47% of 350,000 active; AID 651704;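 active means every replicate reaching a set inhibition limit, whatever the replicate mean, cut at about 25% in these data; inconclusive means mean inhibition reaches that limit but some replicates miss it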;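 further: 0% = plate neutral control median and 100% = total signal loss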
Target sequence (P42568 whole entry, looked up): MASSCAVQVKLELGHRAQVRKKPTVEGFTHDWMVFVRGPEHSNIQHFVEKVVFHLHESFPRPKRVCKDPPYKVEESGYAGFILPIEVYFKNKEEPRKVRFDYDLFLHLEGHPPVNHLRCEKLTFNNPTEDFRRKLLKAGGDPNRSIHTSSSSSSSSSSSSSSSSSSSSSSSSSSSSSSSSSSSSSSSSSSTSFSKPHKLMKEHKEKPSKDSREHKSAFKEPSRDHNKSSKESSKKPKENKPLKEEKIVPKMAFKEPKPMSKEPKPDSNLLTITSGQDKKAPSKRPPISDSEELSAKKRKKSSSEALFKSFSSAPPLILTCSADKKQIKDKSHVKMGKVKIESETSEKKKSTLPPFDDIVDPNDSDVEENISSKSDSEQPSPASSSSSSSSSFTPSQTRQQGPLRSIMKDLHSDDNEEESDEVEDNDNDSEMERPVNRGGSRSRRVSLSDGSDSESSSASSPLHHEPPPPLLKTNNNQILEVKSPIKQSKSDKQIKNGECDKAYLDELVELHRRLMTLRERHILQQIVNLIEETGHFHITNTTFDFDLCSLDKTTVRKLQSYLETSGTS
Active calls of the source: *; ? = inconclusive; · = no result given; ! = not confirmed by another sample.

SMILES	esBAF inh	rRNA inh HTS	Wnt bcat act	MITF act	MLL AF4-AF9 inh
N/C(=N\OC(=O)c1ccncc1)c1cccc([N+](=O)[O-])c1	54*	1	14	·	3
CCOC(=O)Nc1nnc(-c2ccc(OC)cc2)s1	79*	·	·	40	·
CN(C)N1C(N)=C(C#N)C(c2ccc3c(c2)OCO3)C2=C1CCCC2=O (configuration not stated)	0	11	1	7	26*
COc1ccc2c(c1)C1=NN(/C(C)=C\C(C)=O)C(c3ccccc3)C1CC2 (configuration not stated)	48*	·	·	19	·
C[C@H](CO)N1C[C@H](C)[C@@H](CN(C)S(=O)(=O)c2ccc(Cl)cc2)OCCCC[C@H](C)Oc2ccc(NC(=O)Nc3ccccc3)cc2C1=O	-3	3	·	·	-2
CN(C(=O)COc1ccc(Cl)cc1Cl)C1(C)CCS(=O)(=O)C1 (configuration not stated)	1	6	0	7	-1
CC(=O)N(C)c1cc([N+](=O)[O-])ccc1OCc1ccccc1	-3	-15	5	-2	-1
Cc1nc2c(Cl)cc(Cl)cc2[nH]1	·	·	·	11	·
COc1cccc(C(=O)NNC(=O)c2cccnc2)c1	0	5	1	8	-5
CCOc1ccc(NC(=O)c2ccccc2OCC(=O)c2ccccc2)cc1	44*	·	·	·	·
COc1ccc(NC(=O)Nc2cc(C(C)(C)C)on2)cc1OC	·	-26*	-1	-1	4
COc1ccc(-c2noc(-c3ccccc3F)n2)cc1	-15	0	14	33	-44
Cc1ccc(Oc2cc(C#N)c(C#N)cc2-n2nnc3ccccc32)cc1C	-2	·	·	-3	·
Cc1nc(Cc2ccccc2)sc1CC#N	2	1	51*	-2	-3
CCc1ccc(C(=O)COC(=O)c2cccc(N3C(=O)c4c(C)nc5ccccc5c4C3=O)c2)cc1	-21	·	48*	-9	·
O=C(NC(=S)Nc1ccccn1)c1ccco1	·	·	27	50	·
Cc1ccc(CSc2ncnc3ccccc23)cc1	11	-33*	1	33	-9
Cc1noc(C)c1NC(=O)Nc1ccc2c(c1)C(=O)N([C@H](C)CO)C[C@@H](C)[C@H](CN(C)S(=O)(=O)c1cn(C)cn1)O2	-1	0	·	·	-3
N#Cc1c(NC(=O)c2ccco2)sc2c1CCC2	54*	-14	2	91*	-1
COc1ccccc1N(CC(=O)NCC(C)C)S(=O)(=O)c1cccs1	·	·	-7	0	·
O=C(Nc1cccc2nsnc12)c1cccnc1	·	·	0	-8	-3
Clc1ccccc1CSc1ncn(-c2ccccc2)n1	67*	·	·	58	·
COc1cccc(Nc2nn3c(=O)c4ccccc4nc3s2)c1	69*	·	·	114*	·
C[C@@H]1CCCCO[C@@H](CN(C)Cc2ccncc2)[C@H](C)CN([C@@H](C)CO)C(=O)c2cc(NC(=O)Nc3ccc4c(c3)OCO4)ccc2O1	62*	-1	·	·	5
CCc1ccccc1Nc1nc(N)nc(COC(=O)c2cccn2C)n1	26	·	-6	32	·
SMILES	esBAF inh	rRNA inh HTS	Wnt bcat act	MITF act	MLL AF4-AF9 inh
COc1ccc(NC(=O)c2ccc3snnc3c2)cc1	56*	·	·	62	·
COc1ccc(-c2csc(N)n2)cc1	·	·	·	56	·
CCOC(=O)c1c(C)c(C(=O)NCCN2CCOCC2)c(C)n1C	-7	10	0	4	5
COc1ccc(CCNC(=O)c2ccc(Cl)c(S(=O)(=O)N3CCCC3)c2)cc1	-20	-29*	13	·	-2
CC(=O)Nc1ccc(S(=O)(=O)C(C#N)c2nc3ccccc3nc2NCCO)cc1 (configuration not stated)	-1	8	46*	1	1
Oc1c(C=Nc2ccc(Cl)cn2)sc2ccccc12	·	-1	46*	46	11
CN(C)CCNC(=O)c1cc2c(s1)-c1ccccc1OC2	-36	-3	9	34	-4
O=C(Nc1ccccc1)Nc1ccc2snnc2c1	32	·	5	·	·
C[C@@H]1CN([C@H](C)CO)C(=O)c2cccc(NC(=O)C3CC3)c2O[C@H]1CN(C)C(=O)Nc1ccc(C(F)(F)F)cc1	1	-1	·	·	-2
O=C(NCCCO)c1cc([N+](=O)[O-])cc2c1C=Cc1ccccc1O2	-8	3	-2	-6	3
CC(C)n1nnnc1C1c2ccccc2C(=O)N1CCc1c[nH]c2ccccc12 (configuration not stated)	·	-30*	9	·	4
Cn1cccc1C(=O)OCc1cc(Cl)cc2c1OCOC2	37	·	73*	69	·
N#C/C(=C/c1cccs1)c1nc2ccccc2[nH]1	134*	·	·	3	·
CCCSc1nc(N2CCOCC2)c2c(c1C#N)CC(C)(C)SC2	14	·	0	0	·
O=C(Nc1cccc2nsnc12)c1cccs1	47*!	0	9	62	·
C[C@H](O)C#Cc1cnc2c(c1)C(=O)N([C@H](C)CO)C[C@@H](C)[C@H](CN(C)Cc1cccc(F)c1)O2	-5	2	·	·	-2
COCCNC(=O)c1cc2c(c(-c3cccc(-c4ccc(C#N)cc4)c3)n1)[C@@H](CCO)N(C(=O)CC1CC1)C2	·	-3	·	·	0
O=C(Nc1ccc2ccccc2c1)c1ccccc1O	·	-40	8	5	-1
Nc1[nH]c(C(=O)c2ccccc2)c(-c2ccc(Cl)c(Cl)c2)c1C(=O)NCCc1c[nH]c2ccccc12	·	·	-2	·	·
Cc1ccc(-c2cc(NC(=O)c3ccccc3)on2)cc1	60*	0	34*	75	2
NC(=O)Nc1ccc(C(=O)OCC(=O)Nc2sccc2C(N)=O)cc1	-2	-10	3	8	-5
Cc1ccc(Nc2nc(=O)c3cccnc3s2)c(Br)c1	27	-22*	-2	·	0
O=C(CSc1nc2ccccc2c(=O)n1NC(=O)c1ccccc1)c1ccc(Cl)cc1	-8	·	32*	42	·
C[C@H](CO)N1C[C@H](C)[C@H](CN(C)S(C)(=O)=O)Oc2c(NS(=O)(=O)c3cccs3)cccc2C1=O	-5	2	·	·	-4
C#CCOCCOCCOCCNc1nc(N2CCN(C(=O)[C@H](CCC(=O)O)n3cc(CN)nn3)CC2)nc(N2CCN(C(=O)[C@H](CCCCN)n3cc([C@@H](N)CC(N)=O)nn3)CC2)n1	2	20	-2	5	1
SMILES	esBAF inh	rRNA inh HTS	Wnt bcat act	MITF act	MLL AF4-AF9 inh
CN(Cc1ccccc1)c1nc(CN2CCOCC2)nc2scc(-c3ccccc3)c12	-7	·	-3	9	·
Cc1ccc(NC(=O)N2CCc3ccccc3C2)cc1	46*	·	·	?	·
CN1C(=O)S/C(=C\c2ccc(-n3cncn3)cc2)C1=O	-7	-22*	·	7	1
CCOC(=O)c1c(C)[nH]c(C(=O)OCc2ccccc2F)c1C	38	1	28	?	-3
CCOc1ccc(-c2ccc(SCC(=O)Nc3nnc(CC)s3)nn2)cc1	·	7	11	66	-3
O=C(CCc1ccccn1)N1CCCC(Nc2cccc(F)c2)C1 (configuration not stated)	-6	2	-1	1	0
Brc1ccc(-c2noc(CCc3ccccc3)n2)cc1	18	·	2	20	·
CCOC(=O)c1nn(-c2ccc(C)c(C)c2)cc1O	46*	·	·	?	·
CC(=O)Oc1ccc2cc(-c3nc4ccccc4n3C)c(=O)oc2c1	39	·	·	26	·
COc1ccc2cc3cc(C(=O)N4CCCC(C)C4)oc3nc2c1 (configuration not stated)	16	-16	32*	48	-3
Cc1cc(C)c2nc(C)cc(N/N=C/c3ccc(O)cc3)c2c1	-88	-31	-7	·	26*
